The values below come from PubChem BioAssay (NCI).

Some test systems named below: SR leukemia; RPMI-8226 leukemia; OVCAR-8 ovarian; OVCAR-5 ovarian; OVCAR-4 ovarian; SK-OV-3 ovarian; IGROV1 ovarian; OVCAR-3 ovarian; HS 578T breast; NCI/ADR-RES ovarian.
What all share (assay): NCI-60 one-dose screen, 48 h (100 = growth as untreated, 0 = no growth, -100 = all killed)
Holding throughout (conditions): 10 µM unless noted

Compounds without any hit were thinned out: in the full panel of roughly 83,000, 20% have a hit.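 Results are percent growth after 48 hours of single-concentration exposure. 100 means growth as in untreated cells, lower positive values show inhibition; negative values down to -100 show cell death.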 Unmarked numbers belong to inactive results. Activity calls are given as the source filed them. Rule for the calls: active = growth percent below 10; inactive = the rest.

Consider `Nc1ncc(-c2ccc3ncnc(N4CCc5ccc(Cl)cc54)c3c2)cc1C(F)(F)F`, for which the growth was -5.75% (active) with SR leukemia; -3.24% (active) in the assay with RPMI-8226 leukemia; 25.2% with OVCAR-8 ovarian; 12.2% in the assay with OVCAR-5 ovarian; 8.43% (active) with OVCAR-4 ovarian; 6.83% (active) in the assay with SK-OV-3 ovarian. For the same molecule, the growth with IGROV1 ovarian was -53.3% (active); in the assay on OVCAR-3 ovarian, 10.8%; with HS 578T breast, -14.3% (active); with NCI/ADR-RES ovarian, 20.3%.
With `O=C(CCCCCCCCC(=O)N/N=C\c1ccccc1O)N/N=C\c1ccccc1O`, the growth was 13.5% with SR leukemia; 32.8% in the assay on RPMI-8226 leukemia; 25.5% in the assay on OVCAR-8 ovarian; 67.5% in the assay on OVCAR-5 ovarian; 15.9% with OVCAR-4 ovarian; 36.9% in the assay with SK-OV-3 ovarian. Further, the growth is 29.6% in the assay on IGROV1 ovarian, 39.8% in the assay on OVCAR-3 ovarian, 46.8% in the assay on HS 578T breast and 14.1% in the assay on NCI/ADR-RES ovarian.
On to `Brc1ccc(/C=C(/C2=NCCN2)n2ccc3ccccc32)cc1`, for which the growth was 30.4% in the assay with SR leukemia; 86.1% with RPMI-8226 leukemia; 72.3% with OVCAR-8 ovarian; 72.9% with OVCAR-5 ovarian; 67.7% in the assay with OVCAR-4 ovarian; 82% in the assay on SK-OV-3 ovarian. Further, the growth with IGROV1 ovarian was 60.7%; with OVCAR-3 ovarian, 77.6%; in the assay on HS 578T breast, 78.2%; in the assay on NCI/ADR-RES ovarian it was 65.9%.
Consider `C=C1C(=O)O[C@H]2[C@H]1CC/C(COC(=O)NCCCCNC(=O)OC/C1=C/CC[C@@]3(C)O[C@H]3[C@H]3OC(=O)C(=C)[C@@H]3CC1)=C\CC[C@@]1(C)O[C@@H]21`, for which the growth was -1.79% (active) in the assay on SR leukemia; -28.3% (active) in the assay on RPMI-8226 leukemia; 12.5% in the assay with OVCAR-8 ovarian; 4.4% (active) in the assay on OVCAR-5 ovarian; 31.1% in the assay with OVCAR-4 ovarian; 94.2% in the assay with SK-OV-3 ovarian. Moreover, the growth is 48.9% in the assay on IGROV1 ovarian, -8.75% (active) with OVCAR-3 ovarian, 70.5% in the assay on HS 578T breast and 99.5% with NCI/ADR-RES ovarian.
`CN(Cc1ccccc1)c1nc(Cl)c(C2CC(c3ccc4c(c3)OCO4)=NN2c2cc(Cl)cc(Cl)c2)s1` (stereo not given): the growth in the assay on SR leukemia is 98.6%; in the assay on RPMI-8226 leukemia, 83.7%; in the assay on OVCAR-8 ovarian, 105%; with OVCAR-5 ovarian it was 106%; in the assay with OVCAR-4 ovarian, 90.1%; in the assay on SK-OV-3 ovarian, 92.9%. The growth was 95.3% with IGROV1 ovarian, 103% in the assay on OVCAR-3 ovarian, 96.5% with HS 578T breast and 104% in the assay on NCI/ADR-RES ovarian.
As for `O=C([C@H]1C[C@H]1c1ccc(S(F)(F)(F)(F)F)cc1)N1CCN(c2cc(Cl)ccc2C(F)(F)F)CC1`, the growth is 88.1% with SR leukemia; 75.8% in the assay on RPMI-8226 leukemia; 92.2% with OVCAR-8 ovarian; 95.3% in the assay on OVCAR-5 ovarian; 90.7% with OVCAR-4 ovarian; 79.1% with SK-OV-3 ovarian. For the same molecule, the growth in the assay on IGROV1 ovarian is 73.3%; with OVCAR-3 ovarian, 100%; in the assay on HS 578T breast, 91.4%; in the assay on NCI/ADR-RES ovarian it was 95.5%.
For `CN(C)CCCn1c2c(c3ccc(N4CCNCC4)cc3c1=O)C(=O)c1ccccc1-2`, the growth with SR leukemia was -16.4% (active); in the assay with RPMI-8226 leukemia it was -32.4% (active); with OVCAR-8 ovarian it was -8.9% (active); in the assay on OVCAR-5 ovarian, 16.5%; with OVCAR-4 ovarian it was -22.9% (active); in the assay on SK-OV-3 ovarian, 6.3% (active). Besides, the growth in the assay on IGROV1 ovarian was 5.77% (active); with OVCAR-3 ovarian, -0.802% (active); with HS 578T breast, 49.1%; in the assay with NCI/ADR-RES ovarian it was -13.8% (active).
For `Cc1cc(N2CCCCC2)nc(NCc2cc(Nc3ccnc4cc(Cl)ccc34)ccc2F)n1`, the growth in the assay on SR leukemia was -21.3% (active); in the assay with RPMI-8226 leukemia, -38.9% (active); with OVCAR-8 ovarian, -15% (active); with OVCAR-5 ovarian it was -42.1% (active); with OVCAR-4 ovarian, -4.79% (active); in the assay on SK-OV-3 ovarian it was 72.6%. Besides, the growth is 10.2% with IGROV1 ovarian, -79.5% (active) in the assay with OVCAR-3 ovarian, 14.9% in the assay with HS 578T breast and 6.86% (active) in the assay with NCI/ADR-RES ovarian.
For the molecule `Cc1ccc(-c2nc3nc(-c4ccccc4)nc(N4CCCNCC4)c3o2)cc1`, the growth in the assay on SR leukemia is -49.7% (active); in the assay on RPMI-8226 leukemia, -55% (active); in the assay on OVCAR-8 ovarian, -48.4% (active); with OVCAR-5 ovarian, -32.4% (active); with OVCAR-4 ovarian it was -52.3% (active); in the assay on SK-OV-3 ovarian, 79.9%. Besides, the growth with IGROV1 ovarian is -73.8% (active); in the assay with OVCAR-3 ovarian, -81.7% (active); in the assay with HS 578T breast, -18.1% (active); in the assay on NCI/ADR-RES ovarian it was -29.8% (active).
For the molecule `Cn1cc(-c2csc(-c3cn(CCOC(N)=O)c4ccccc34)n2)c2cccnc21`, the growth in the assay on SR leukemia is 20.3%; in the assay on RPMI-8226 leukemia, 74.1%; with OVCAR-8 ovarian, 89.4%; in the assay with OVCAR-5 ovarian it was 104%; in the assay on OVCAR-4 ovarian it was 102%; with SK-OV-3 ovarian, 95.2%. For the same molecule, the growth with IGROV1 ovarian was 77.7%; in the assay with OVCAR-3 ovarian it was 94.9%; with HS 578T breast, 92.6%; in the assay on NCI/ADR-RES ovarian, 82.9%.
On to `COc1cc(C=O)ccc1Oc1ccc([N+](=O)[O-])cc1[N+](=O)[O-]`, for which the growth was 80.7% in the assay with SR leukemia; 89.5% in the assay on RPMI-8226 leukemia; 93.7% in the assay with OVCAR-8 ovarian; 109% in the assay on OVCAR-5 ovarian; 97% with OVCAR-4 ovarian; 96.4% in the assay with SK-OV-3 ovarian. In addition, the growth is 105% in the assay on IGROV1 ovarian, 107% in the assay on OVCAR-3 ovarian, 93.1% with HS 578T breast and 99.6% in the assay on NCI/ADR-RES ovarian.
Regarding `CCCCSc1ccc2nc(-c3ccc(OCCCN=C(N)N)cc3)cn2c1`, the growth with SR leukemia is 85.8%; in the assay on RPMI-8226 leukemia, -27.2% (active); with OVCAR-8 ovarian, 90.9%; in the assay with OVCAR-5 ovarian it was 73%; in the assay with OVCAR-4 ovarian, 96.8%; in the assay with SK-OV-3 ovarian, 111%. The growth was 52.3% with IGROV1 ovarian, 30.8% in the assay on OVCAR-3 ovarian, 35.5% with HS 578T breast and 104% in the assay with NCI/ADR-RES ovarian.
